Shown are actives, neighbours in structure and some others; about 1.5% of the full set was active somewhere.
PINK1 modulator: changes PINK1 expression | PINK1 immunofluorescence, high-content cytometry, 24 h | Potency, µM (top dose mostly 76.6 µM), for inactives: at the top dose activation (PINK1 increase), hits mostly activators | actives 0.2% (n = 410,000) | AID 624263; active = well fitted activation curve with a large enough effect; inconclusive = small, poorly fitted or top-dose-only effect; cell line not stated here; note: potency is the fitted concentration of half-maximal effect; % of control where 0% means no effect; nearly all actives have a fitted effect of over 65% in size
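Stable cell line, 250 cells/well, 12 h attachment; compounds pinned at 5 concentrations, 24 h; CCCP control. Fixed with nuclear dye, primary antibodies 12 h at 10 degrees C, secondary plus cell stain; laser-scanning cytometer read.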
TCR act: T cell receptor activation. primary human leukocytes, anti-CD3, IL-2 HTRF, 48 h. Potency, µM (doses to about 9.22 µM), for inactives: at the highest dose activation of IL-2 secretion, most hits filed as activators. 330,000 tested, under 10 active. AID 504894; note: % of control where 0% means no effect
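Compounds are tested in HTS on primary human leukocytes co-incubated with a-CD3 beads for 48 hr. IL-2 output is measured by time-resolved FRET.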
pAkt inh: Akt phosphorylation inhibition | Neuro2A IGF-stimulated pAkt S473 HTRF, 20 min; hits give low values | activity change, % for hits at 50 µM | actives 0.32% (n = 360,000) | AID 651550; in the data active = activity change below about -80%; inconclusive = mostly about -51% to -80%; note: % is set by controls: 0 for no effect and ±100 for the full control effect
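Neuro2A cells (4,500/well, DMEM with 0.5% FBS) were treated with compound at a single 50 µM final concentration, stimulated with 6 nM IGF for 20 min at 37 °C, and lysed. Phospho-Akt Ser473 was read by HTRF as 665/615 ratio ×10^4.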
BRCA1 expr act: activators of BRCA1 expression; Potency, µM (top dose mostly 46.1 µM), inactives show at the highest dose activation, most hits filed as activators; MCF7-BRCA1-FFLuc reporter, luminescence, 48 h; response scale: scaled: vehicle 0%, 10 µM genistein 100%; actives 1.1% (n = 380,000); AID 624202; note: potency is the fitted concentration of half-maximal effect; nearly all actives have a fitted effect of over 80% in size
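MCF7-BRCA1-FFLuc, 2000 cells/well; 2 h attach, 37 °C/5% CO2; compound 48 h; luciferase substrate 15 min; luminescence end-point. Norm. to genistein 10 microM max activation and DMSO; concentration-response curves fitted.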
Starred values were filed as active, the others as inactive; i = inactive; ? = inconclusive; nt = no result shown; [ ] = dose if it differs, or a comment. Unless noted, calls come from the whole dose curve; as a rule, active = well fitted curve in the direction sought with a large enough effect; inconclusive = small, poorly fitted or top-dose-only effect, or another doubt; inactive = no such curve, though single readings can be large; an effect the other way counts as inactive or inconclusive.

SMILES	PINK1 modulator	TCR act	pAkt inh	BRCA1 expr act
CCN(CC)S(=O)(=O)c1ccc(-c2nnc(SCC(=O)Nc3nnc(C)s3)n2CC)cc1	0%	-24%	-112%*	10%
O=C(Nc1ccc2ncccc2c1)c1cccc(Br)c1	1%	-1%	i	2.2µM*
COc1ccc(-c2nc(Cn3c(SCc4ccccc4F)nc4cccnc43)c(C)o2)cc1	4%	nt	nt	nt
COc1cc2nc(N3CCCCC3)nc(NC(C)C)c2cc1OC	1%	nt	nt	6%
Cc1ccc(SCCC(=O)N2CCC(C)CC2)cc1	1%	-4%[46.1 µM]	i	10µM*
O=C(NCC1CCC2(CCN(Cc3ccc4ncccc4c3)CC2)O1)C1CCCO1 (centres undefined)	0%	nt	nt	nt
COC(=O)C1OC2(OC1C(=O)OC)c1ccccc1-c1ccccc12 (centres undefined)	0%	0%	-120%*	-25%
Cc1cc(C)cc(N(CC(=O)Nc2ccc(-c3nc4ccc(C)cc4s3)cc2)S(C)(=O)=O)c1	8%	4%	i	3%
CCCCOc1ccc(C2CCC(C(C)=O)C(C)C2)cc1 (centres undefined)	9%	-2%	i	10µM*
COCc1cn(-c2nc3ccccc3s2)nn1	-1%	nt	i	11µM*
COc1ccc(C(=O)/C(=C/N(C)C)S(=O)(=O)c2ccccc2)cc1	-1%	2%	i	3.2µM*
Cc1nc(-c2ccccc2)nn1-c1ccc([N+](=O)[O-])cc1	0%	2%	i	5µM*
COc1cccc(OCc2cc(C(=O)N(C)C3CCOCC3)no2)c1	0%	-1%	i	0%
COc1ccc(NC(=O)c2cccc([N+](=O)[O-])c2)cc1	1%	-1%	i	?
COc1ccc2[nH]c(-c3ccccc3)cc2c1	5%	-4%	i	3.5µM*
CCC(=O)N/C(N)=N/c1nc(C)c2cc(OC)ccc2n1	3.5µM*	0%	i	2%
CC(=O)c1c(NC(=O)C(C)C)nc(C)nc1-c1ccccc1	1%	-1%	i	-10%
O=C(NC1=NCCS1)c1cccc(OC(F)F)c1	3%	1%	i	2.8µM*
CO[C@H]1[C@H](NC(=O)c2ccco2)c2ccccc2C12CCN(Cc1ccc3cccc(F)c3n1)CC2	2%	nt	nt	nt
Cc1cc(/C=C/c2ccnc3ccccc23)ccc1N	3%	nt	nt	0%
Cc1cc(C)c(C#N)c(SCC(=O)Nc2ccc3c(c2)OCO3)n1	0%	3%	i	11µM*
N=C1/C(=C/c2ccc(OCc3ccccc3)cc2)C(=O)N=C2SC(CC(=O)N3CCOCC3)=NN12	0%	1%	i	14µM*
CCCCOc1ccc(C(=O)Nc2ccc3c(c2)OCO3)cc1	15%	5%	i	10%
O=C(Nc1ncc(S(=O)(=O)c2ccc([N+](=O)[O-])cc2)s1)c1ccc2ccccc2c1	14µM*	-6%[46.1 µM]	i	-41%
CN(C)c1ccc(/C=C/c2sc3ccccc3[n+]2Cc2ccccc2)cc1	40µM*	nt	nt	6%
SMILES	PINK1 modulator	TCR act	pAkt inh	BRCA1 expr act
CCCCCCSc1ccc(-c2nc3cc(C)ccn3c2NC2CCCCC2)cc1	18µM*	4%	i	-27%
O=C(Nc1ccc(N2CCOCC2)c(Cl)c1)c1ccccc1F	nt	12%	i	?
COc1cccc(OC)c1C(=O)NC(=S)Nc1ccc2c(c1)Cc1ccccc1-2	1%	0%	-115%*	5%
Oc1c(C(Nc2ccccn2)c2ccccc2)ccc2cccnc12 (centres undefined)	1%	nt	nt	-63%
Cc1nc(N/N=C/c2ccccn2)sc1C	12%	1%[46.1 µM]	i	-96%
O=C(O)c1ccc(N=Nc2c(O)[nH]c3ccc(Br)cc23)cc1	1%	0%	i	5.6µM*
COc1ccc(C(=O)NCCN2Cc3ccccc3OC(c3ccsc3)C2)c(OC)n1 (centres undefined)	0%	nt	nt	nt
CC(=O)Nc1ccc2c(c1)nc(CCN1CCC(C)CC1)n2C	3%[38.3 µM]	1%	i	-14%
CN(C)c1cccc(-c2csc(N3CCC(C(N)=O)CC3)n2)c1	5%	1%	nt	?
C/C(N)=C(/C#N)C(=O)CSc1nnc(Nc2cccc(C)c2C)s1	2%	-9%	i	11µM*
O=C(Nc1nnc(C2CCCC2)s1)C1CCC1	2%	1%	i	11µM*
O=C(Cn1cc2c(n1)CCCCC2)NC1CCCCCC1	0%	-3%[46.1 µM]	i	8.9µM*
COCC(C)NC(=O)c1cc(-c2cccc(OC)c2)on1 (centres undefined)	2%	-3%	i	10µM*
Cc1cccnc1-c1cccc2c1OC(CNC(=O)C(=O)c1ccccc1)C2 (centres undefined)	1%	nt	nt	nt
CCCSc1nnc(NC(=O)Nc2ccc(F)cc2)s1	14µM*	1%	i	-5%
Brc1ccc(CNc2ccc3ncccc3c2)cc1	0%	-28%	i	8.9µM*
CCOc1ccc2nc(N3CCCC(C(=O)NCc4ccc(OC)cc4)C3)sc2c1 (centres undefined)	5%	nt	nt	nt
Cc1ccccc1CNC(=O)Cc1ccccc1[N+](=O)[O-]	1%	-4%[46.1 µM]	i	14µM*
Cc1cc(-c2ccnc(-n3ncc(C(=O)N(C)CC(O)c4ccccc4)c3C)n2)c(C)s1 (centres undefined)	-1%	nt	nt	nt
COc1ccc(CC(=O)NO)cc1OC	0%	nt	nt	0%
CCOC(=O)c1ccc(NC(=O)CC2OCCN(CC)C2=O)cc1 (centres undefined)	-1%	0%	-118%*	-1%
CCCCc1ccc(Nc2cc(C)nc(-n3nc(C)cc3C)n2)cc1	4%	nt	nt	nt
COc1ccc(S[C@@H]2C[C@@H](C(=O)Nc3ccc4nccnc4c3)N(C3Cc4ccccc4C3)C2)cc1	1%	nt	nt	nt
COc1ccc(-n2nc(C(=O)NCC(=O)N3CCN(c4ccccc4F)CC3)c3ccccc3c2=O)cc1	0%	1%	i	?
C=CC(=O)N1CCC[C@@H](n2nc(-c3ccc(Oc4ccccc4)cc3)c3c(N)ncnc32)C1	-1%[153 µM]	nt	nt	-65%[92.2 µM]
SMILES	PINK1 modulator	TCR act	pAkt inh	BRCA1 expr act
CN(C)c1nc2cc3c(cc2cc1CN(CC1CCCO1)C(=O)/C=C/c1cccs1)OCO3 (centres undefined)	0%	nt	nt	nt
Cc1ccc(OCC(=O)O/N=C(\N)c2ccccn2)cc1	0%	-5%	i	6.3µM*
Cc1cccc(C(=O)Nc2sc(C)c(-c3ccccc3)c2C#N)c1	2%	3%	i	?
CC(OC(=O)c1cc(Br)ccc1O)C(=O)Nc1ccc(S(=O)(=O)N2CCCC2)cc1 (centres undefined)	16µM*	2%	i	-46%
O=C(Nc1nc2ccccc2[nH]1)c1cc(F)cc(F)c1	2%	1%	i	?
Cc1nn(-c2ccccc2)c(C)c1-c1ccccc1O	3%	0%	i	22%
COc1ccc2c(c1)CCc1cnc(-n3ncc(C(=O)N4CCN(CCO)CC4)c3C3CC3)nc1-2	0%	nt	nt	nt
COc1ccc2c(c1)-c1nc(-n3ncc(C(=O)N(C)CC4CCCN(C)C4)c3C)ncc1CC2 (centres undefined)	2%	nt	nt	nt
CCSc1nc2ccccc2n1CC(=O)OC	0%	7%	i	0%

Assay outcomes (PubChem)
